Assay results as given in PubChem BioAssay AID504920 (Johns Hopkins Ion Channel Center, 2011).
Active and inactive are the calls of the source.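 The calls were made as follows: active = peak hERG channel inhibition above 30% at some tested dose, together with a fitted dose response curve; inactive = no hERG inhibition at any dose, or no curve.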

target: Voltage-gated inwardly rectifying potassium channel KCNH2 (Homo sapiens) (UniProt Q12809); assay: hERG channel inhibition, SAR follow-up, selectivity assay for KCNK9 inhibitor project, FluxOR Tl flux, hERG-expressing cells (AID 504920); conditions: FluxOR thallium flux fluorescence; series mostly up to 30 µM; fluorescence ratio, lower = inhibition: at the top concentration
Sequence (Q12809 whole entry, looked up): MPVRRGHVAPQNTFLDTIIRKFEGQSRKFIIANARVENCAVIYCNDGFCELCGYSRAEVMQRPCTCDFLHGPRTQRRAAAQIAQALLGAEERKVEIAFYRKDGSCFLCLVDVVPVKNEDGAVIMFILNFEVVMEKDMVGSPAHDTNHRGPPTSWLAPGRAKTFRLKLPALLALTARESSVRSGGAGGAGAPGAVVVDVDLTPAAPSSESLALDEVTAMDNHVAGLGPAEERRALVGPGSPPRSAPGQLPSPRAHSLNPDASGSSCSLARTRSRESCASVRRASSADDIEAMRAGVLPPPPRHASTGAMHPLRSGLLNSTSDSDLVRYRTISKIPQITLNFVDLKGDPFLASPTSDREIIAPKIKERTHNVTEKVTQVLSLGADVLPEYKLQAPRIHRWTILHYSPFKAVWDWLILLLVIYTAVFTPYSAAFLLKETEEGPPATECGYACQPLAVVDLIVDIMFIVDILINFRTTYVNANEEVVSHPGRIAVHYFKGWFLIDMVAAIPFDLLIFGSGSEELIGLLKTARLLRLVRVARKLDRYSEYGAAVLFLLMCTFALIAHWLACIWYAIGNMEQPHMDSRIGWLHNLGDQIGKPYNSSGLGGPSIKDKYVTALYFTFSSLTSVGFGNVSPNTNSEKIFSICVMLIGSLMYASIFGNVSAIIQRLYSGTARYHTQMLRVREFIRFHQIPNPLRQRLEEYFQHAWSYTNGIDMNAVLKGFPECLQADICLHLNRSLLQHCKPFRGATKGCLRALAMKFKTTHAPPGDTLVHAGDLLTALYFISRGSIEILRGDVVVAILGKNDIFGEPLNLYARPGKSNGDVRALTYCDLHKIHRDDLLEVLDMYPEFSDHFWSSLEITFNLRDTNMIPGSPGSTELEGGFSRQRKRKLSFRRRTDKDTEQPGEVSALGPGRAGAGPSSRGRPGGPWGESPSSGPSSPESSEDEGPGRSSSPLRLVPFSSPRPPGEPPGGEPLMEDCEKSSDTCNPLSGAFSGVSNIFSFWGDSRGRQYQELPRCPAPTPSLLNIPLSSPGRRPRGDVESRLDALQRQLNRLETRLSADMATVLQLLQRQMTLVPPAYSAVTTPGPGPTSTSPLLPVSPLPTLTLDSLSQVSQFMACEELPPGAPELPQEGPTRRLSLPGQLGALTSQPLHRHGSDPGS

Compound | fluorescence ratio, lower = inhibition
Cc1cccc(C(=O)Nc2ccccc2C(=O)Nc2ccccc2)c1 | 0.274 (inactive)
Cc1cccc(C(=O)Nc2ccc(C(=O)Nc3ccccc3)cc2)c1 | 0.47 (inactive)
Cc1cccc(NC(=O)c2cccc(NC(=O)c3ccccc3)c2)c1 | 0.4 (inactive)
Cc1cccc(C(=O)Nc2cccc(C(=O)Nc3ccccc3)c2)c1 | 0.362 (inactive)
Cc1cccc(NC(=O)c2ccccc2NC(=O)c2ccccc2)c1 | 0.494 (inactive)
